Wnt act = activators of Wnt/beta-catenin signaling. Wnt/beta-catenin reporter cell assay, activator, plate reader. activation, % at 9.35 µM. 1.2% of 300,000 active; in the data active = activation above about 30%, passing the limit was not always enough; inconclusive = no clear call, values can overlap the other calls;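 note: 0% = neutral control wells and 100% = positive control wells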
AHR act = human AHR activation; AHR-responsive luciferase reporter cells, luminescence; P35869; activation, % at 5 µM; 2.5% of 320,000 active; in the data active = activation above about 47%;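 note: 0% = vehicle wells and 100% = reference agonist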
Target sequence (P35869 whole entry, looked up): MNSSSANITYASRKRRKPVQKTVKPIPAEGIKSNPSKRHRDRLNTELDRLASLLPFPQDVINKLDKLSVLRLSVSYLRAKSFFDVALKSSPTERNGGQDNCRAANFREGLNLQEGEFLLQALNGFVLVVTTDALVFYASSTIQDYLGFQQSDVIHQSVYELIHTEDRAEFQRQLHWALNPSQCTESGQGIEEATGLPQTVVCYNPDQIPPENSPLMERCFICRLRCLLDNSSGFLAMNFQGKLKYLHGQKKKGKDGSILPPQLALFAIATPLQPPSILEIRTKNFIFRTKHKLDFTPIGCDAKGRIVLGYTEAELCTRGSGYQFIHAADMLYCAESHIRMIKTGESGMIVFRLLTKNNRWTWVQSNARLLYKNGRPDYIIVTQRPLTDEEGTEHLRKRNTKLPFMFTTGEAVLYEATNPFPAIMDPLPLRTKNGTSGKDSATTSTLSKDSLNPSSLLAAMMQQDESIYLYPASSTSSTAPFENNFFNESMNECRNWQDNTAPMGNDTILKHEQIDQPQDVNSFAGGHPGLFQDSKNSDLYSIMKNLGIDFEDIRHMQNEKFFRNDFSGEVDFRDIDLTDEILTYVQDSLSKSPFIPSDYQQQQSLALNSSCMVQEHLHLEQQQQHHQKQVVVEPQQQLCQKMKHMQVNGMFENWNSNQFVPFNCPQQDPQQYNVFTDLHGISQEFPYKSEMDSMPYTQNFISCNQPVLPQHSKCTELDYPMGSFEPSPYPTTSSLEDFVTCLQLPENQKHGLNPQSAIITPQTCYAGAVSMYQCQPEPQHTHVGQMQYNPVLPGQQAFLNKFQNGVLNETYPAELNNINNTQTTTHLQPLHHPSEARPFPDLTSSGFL
MITF act = activators of MITF-driven TRPM1 promoter activity in SK-MEL-5 cells; SK-MEL-5 TRPM1-promoter luciferase, 24 h; % of positive control, neutral wells = 0; activation, % at 12.5 µM; 0.75% of 300,000 active; AID 588334;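 active = mean activation of at least 80% with every replicate also reaching 80%; inconclusive = mean reaches 80% but some replicate falls short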;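 note: 0% = neutral control wells and 100% = parthenolide positive control wells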
esBAF inh = SWI/SNF esBAF complex inhibition. 2% of 350,000 active. reporter increase, % at 12.5 µM. AID 602393. mouse ES cells, Bmi1-luciferase knock-in reporter, 24 h; 100% = twice the neutral-well signal; in the data active = activation above about 40%; inconclusive = no clear call, values can overlap the other calls;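 note: 0% = median of the plate's neutral control wells and 100% = double that signal; a rise in the Bmi1 reporter signal indicates esBAF inhibition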
FXN GAA850 act = frataxin GAA850 promoter activation; HEK293 lucGAA850 FXN promoter luciferase reporter, 24 h; percent of 10 µM SAHA response; activation, % at 6 µM; 0.56% of 360,000 active;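 active = activation above the average of all compounds screened plus 3 SD, cutoff fixed separately per campaign, cut at about 7.5% in these data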;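 note: 0% = DMSO wells and 100% = 10 µM SAHA wells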
* marks the source's active call; other numbers are inactive results; ? = inconclusive; . = not tested or not shown. Hits are enriched below; roughly 4.2% of the tested compounds scored in any of these assays.

SMILES	Wnt act	AHR act	MITF act	esBAF inh	FXN GAA850 act
COc1ccc(NC(=O)Nc2ccc3c(c2)C(=O)N([C@H](C)CO)C[C@H](C)[C@@H](CN(C)C(=O)C2CCCCC2)OCCCC[C@@H](C)O3)cc1	.	.	.	5	.
O=C(NCCc1cccs1)C1CC(c2ccccc2[N+](=O)[O-])=NO1 (configuration not stated)	?	13	40	66*	6
CNC[C@@H]1Oc2c(NC(=O)c3cnccn3)cccc2C(=O)N([C@H](C)CO)C[C@@H]1C	.	.	.	-8	.
O=C(Nc1ccc2c(c1)OCO2)c1noc2c1CCCCC2	.	30	3	.	2
COc1ccc(OC)c(Nc2nc(-c3sc(NC(=O)c4ccccc4)nc3C)cs2)c1	.	55*	.	.	.
COc1ccc(-c2nc3ccccc3s2)cc1	5	.	-22	.	1
CO[C@H]1CN(C)C(=O)c2cc(NC(=O)Nc3ccc(F)cc3)ccc2OC[C@H](C)NC[C@H]1C	.	.	.	-2	.
CNC[C@@H]1OCCCC[C@H](C)Oc2ccc(NS(=O)(=O)c3ccc(Cl)cc3)cc2C(=O)N([C@H](C)CO)C[C@@H]1C	.	.	.	-1	.
CCCNC(=O)N(C)C[C@H]1Oc2cc(-c3ccncc3)ccc2S(=O)(=O)N([C@@H](C)CO)C[C@@H]1C	.	.	.	7	.
Cc1cc(O)ccc1NC(=S)NC(=O)c1cncc(Br)c1	2	60*	.	7	0
COc1cccc(-c2noc(-c3cccs3)n2)c1	27	48*	.	12	5
CC(=O)N1[C@@H]2c3ccc(C4=CCCC4)c(=O)n3C[C@H]1[C@H](CO)[C@H]2C(=O)N[C@@H](C)c1ccccc1	.	.	.	-5	.
O=C(N/N=C/c1c[nH]c2ccccc12)c1cc(-c2ccccc2)n[nH]1	-1	38	-7	.	2
CO[C@H]1CN(C)C(=O)c2cc(NC(=O)Nc3ccccc3Cl)ccc2OC[C@H](C)NC[C@H]1C	.	.	.	0	.
C[C@@H]1CN([C@@H](C)CO)C(=O)c2cccc(NC(=O)C3CCOCC3)c2O[C@@H]1CN(C)Cc1ccccc1	.	.	.	1	.
Cc1ccc(N/N=C/c2cccnc2)cc1	-2	11	32	.	7
O=C(N/N=C/c1cn(-c2ccccc2)nc1-c1cc2ccccc2o1)c1c[nH]c2ccccc12	-11	109*	36	.	4
COc1ccc(NC(=O)Nc2ccc3c(c2)C(=O)N([C@@H](C)CO)C[C@@H](C)[C@H](CN(C)S(=O)(=O)c2ccc(Cl)cc2)OCCCC[C@@H](C)O3)cc1	.	.	.	2	.
Cc1cccc(N/N=C/c2ccc(C)s2)c1	6	25	104*	74*	4
COc1ccccc1OCCNC(=O)CNC(=O)c1ccc2c(c1)OCO2	0	21	-1	-2	0
OCCNc1nc(Nc2ccccc2)nc2ccccc12	.	51*	1	2	-2
CCOC(=O)c1c(CN2CCOCC2)n(-c2ccccc2)c2cc(Br)c(O)c(CN(C)C)c12	.	1	9	-2	1
COc1cc(-c2ccc3oc(-c4ccsc4)c(C#CC4(O)CCCCC4)c3c2)cc(OC)c1OC	-15	14	-8	-10	1
Cc1nc2sc(C(c3ccco3)N3CCc4ccccc4C3)c(O)n2n1 (configuration not stated)	-3	51*	-7	-2	3
C[C@@H]1CN([C@H](C)CO)C(=O)c2cc(NS(=O)(=O)c3ccccc3)ccc2O[C@@H](C)CCCCO[C@@H]1CN(C)CC1CC1	.	.	.	9	.
SMILES	Wnt act	AHR act	MITF act	esBAF inh	FXN GAA850 act
COC(=O)/C(C#N)=C/c1c(N2CCN(c3ccc(OC)cc3)CC2)nc2c(C)cccn2c1=O	1	32	1	-8	3
S=C(Nc1ccc(Cl)cc1)NC1CC2CCCC(C1)N2C1CCCC1 (configuration not stated)	.	2	7	1	2
Cc1ccc(Nc2nc(COC(=O)C3CC3)cs2)cc1	8	4	?	49*	3
O=C(Nc1ccsc1C(=O)NC1CC1)c1ccccc1	0	59*	.	-4	-1
Cc1cccc(NC(=O)c2ccc3nccnc3c2)n1	-1	48*	62	?	3
OCCCCC#Cc1c(-c2ccsc2)sc2ccccc12	-2	49*	13	-3	2
CCCOc1ccc(-c2nc(N3CCN(C)CC3)c3ccccc3n2)cc1	46*	16	125*	22	6
CCCN1C2=NCCN2c2ccccc21	-2	2	0	-9	-1
Cc1ccc(CNc2ccc(N3CCOCC3)cc2)cc1	0	14	11	64*	4
CCOCCN1CCN(c2c3c(nc4cc(-c5ccc(F)cc5)nn24)CCC3)CC1	.	.	23	18	3
CCc1ccc(CNc2ccc3c(c2)ncn3CC)cc1	29	30	91*	75*	7
Cc1cc(C)c(C#N)c(Sc2ccccc2N)n1	0	49*	-7	5	2
O=C(Nc1ccccc1F)c1ccc2snnc2c1	5	17	44	26	3
C[C@@H]1CN([C@@H](C)CO)S(=O)(=O)c2ccc(Br)cc2O[C@H]1CN(C)Cc1ccccc1	.	.	.	-1	.
CCC(=O)N(C)C[C@H]1Oc2cc(-c3ccc(F)cc3)ccc2S(=O)(=O)N([C@H](C)CO)C[C@@H]1C	.	.	.	-1	.
O=C(Nc1ccc(CN2CCOCC2)cc1)c1ccccc1F	39*	7	.	26	4
COc1ccc(/C=N/Nc2nc3ccccc3s2)cc1O	23	.	3	.	6
Clc1nc(Nc2ccccc2)nc(Nc2ccccc2)n1	49*	11	21	?	5
COc1ccccc1Cn1c(/C=C/c2ccccc2)nc2ccccc21	38*	64*	39	.	4
Cc1noc(C)c1NC(=O)Nc1cccc2c1O[C@@H](CN(C)S(=O)(=O)c1ccc(Cl)cc1)[C@@H](C)CN([C@@H](C)CO)C2=O	.	.	.	0	.
CC1(C)Cc2c(cnn2-c2ccc(F)cc2)C(NC(=O)c2ccco2)C1 (configuration not stated)	0	1	16	19	1
COc1ccc(C(=O)NCCc2c[nH]c3ccccc23)cc1	9	-1	.	54*	4
C[C@H]1CN([C@@H](C)CO)S(=O)(=O)c2ccc(C#Cc3ccccc3F)cc2O[C@H]1CN(C)CC1CC1	.	.	.	-9	.
Cn1c(SCC(=O)c2ccccc2)nnc1-c1ccccn1	57*	18	.	36	3
Cc1ccc(C(=O)NCCCc2ccccc2)c(Cl)c1	18	6	101*	42*	2
COc1ccc(-c2csc(-c3cc4ccccc4oc3=N)n2)cc1	-6	50*	0	.	3
CN1N=C2c3ccccc3CCCC2C1c1ccc(F)cc1 (configuration not stated)	1	49*	14	20	2
O=C(Nc1ccccc1)Nc1ccccc1	0	.	60	49*	3
O=C(NCC1CC1(Cl)Cl)Nc1ccc(Cl)c(Cl)c1 (configuration not stated)	6	11	52	32	6

Screening results from PubChem BioAssay.
